Test results reported in PubChem BioAssay.
“And” between values parts separate entries of the source, which are not always exact repeats. Identical values can stand only once. For some assays here: Entries with a potency or affinity are not part of this list. A structure can be active in one record and inactive in another. The source made the active and inactive calls. Unless noted, no rule for the calls is given here.

Tests used:
[1] = antimalarial activity against Dd2 strain (AID 2302;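 active = growth inhibition above 50% at the single 2 µM test dose, taken to imply half-maximal potency below 2 µM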;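 also: 0% = DMSO untreated growth and 100% = chloroquine plus artemisinin killed control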); details: P. falciparum Dd2 in RBCs, LDH growth readout, 72 h; at 2 µM; stronger effect = higher value
[2] = human hepatoma cell viability loss – ATP luminescence, cytotoxicity control for P. falciparum antimalarial project, primary screen (AID 2303;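 active = inhibition above 50%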;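 also: 0% = DMSO wells and 100% = digitonin-killed cells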); details: HepG2 viability, 24-48 h, at 10 µM, stronger effect = higher value
[3] = molecular target: L-lactate dehydrogenase (Plasmodium falciparum (isolate CDC / Honduras)) (UniProt Q27743); test: PfLDH activity inhibition – cell lysate, 3D7 strain, counter-screen for P. falciparum growth inhibition project (AID 2304);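 also: 0% = vehicle and 100% = reference inhibitor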; details: P. falciparum 3D7 crude extract, LDH APAD/NBT absorbance; at 2 µM; stronger effect = higher value
[4] = inhibition of 3D7 malaria parasite growth – strain 3D7 (AID 2306);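 also: 0% = DMSO wells and 100% = chloroquine plus artemisinin control wells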; details: P. falciparum 3D7 erythrocytic growth, LDH absorbance, 72 h; at 2 µM; stronger effect = higher value
[5] = molecular target: Calcium-dependent protein kinase 1 (Plasmodium falciparum (isolate 3D7)) (UniProt P62344); test: PfCDPK1 kinase inhibitors, biochemical, TCAMS library (AID 1159585; cut-off not given, nearly all actives have IC50 up to about 0.98 µM;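 also: inhibitors leave more ATP so luminescence rises with inhibition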); details: recombinant PfCDPK1, Kinase-Glo ATP depletion luminescence
[6] = molecular target: Plasmodium falciparum protein kinase 6 (PK6, PF3D7_1337100) (UniProt Q8IDW1); test: PfPK6 kinase inhibitors, biochemical, TCAMS library (AID 1159586); details: recombinant PfPK6, Kinase-Glo ATP depletion luminescence
[7] = molecular target: Protein kinase 7 (PK7), Plasmodium falciparum 3D7 (PF3D7_0213400) (UniProt Q7YTF7); test: inhibition of Plasmodium PK7 catalytic activity – biochemical, TCAMS antimalarial set, Kinase-Glo luminescence (AID 1159587); details: recombinant PfPK7, Kinase-Glo ATP depletion luminescence
[8] = molecular target: Calcium-dependent protein kinase 4 (Plasmodium falciparum (isolate 3D7)) (UniProt Q8IBS5); test: PfCDPK4 kinase inhibitors, biochemical, TCAMS library (AID 1159588; cut-off not given, nearly all actives have IC50 up to about 0.91 µM); details: recombinant PfCDPK4, Kinase-Glo ATP depletion luminescence
Chain of Calcium-dependent protein kinase 4 (Plasmodium falciparum (isolate 3D7)) (Q8IBS5 whole entry, looked up): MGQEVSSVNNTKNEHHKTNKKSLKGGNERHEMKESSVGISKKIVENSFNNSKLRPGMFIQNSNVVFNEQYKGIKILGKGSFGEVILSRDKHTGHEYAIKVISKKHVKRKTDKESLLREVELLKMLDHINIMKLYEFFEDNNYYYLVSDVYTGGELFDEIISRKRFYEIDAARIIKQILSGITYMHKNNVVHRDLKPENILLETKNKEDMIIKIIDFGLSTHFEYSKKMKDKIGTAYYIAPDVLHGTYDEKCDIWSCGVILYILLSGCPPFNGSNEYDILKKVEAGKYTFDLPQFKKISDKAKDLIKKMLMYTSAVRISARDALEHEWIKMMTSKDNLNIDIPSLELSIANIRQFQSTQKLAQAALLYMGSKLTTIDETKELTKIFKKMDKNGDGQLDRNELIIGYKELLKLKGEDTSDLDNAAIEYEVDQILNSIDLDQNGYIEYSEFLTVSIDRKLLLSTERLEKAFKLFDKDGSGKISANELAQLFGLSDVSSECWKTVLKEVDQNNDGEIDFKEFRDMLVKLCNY

Chain of Calcium-dependent protein kinase 1 (Plasmodium falciparum (isolate 3D7)) (P62344 whole entry, looked up): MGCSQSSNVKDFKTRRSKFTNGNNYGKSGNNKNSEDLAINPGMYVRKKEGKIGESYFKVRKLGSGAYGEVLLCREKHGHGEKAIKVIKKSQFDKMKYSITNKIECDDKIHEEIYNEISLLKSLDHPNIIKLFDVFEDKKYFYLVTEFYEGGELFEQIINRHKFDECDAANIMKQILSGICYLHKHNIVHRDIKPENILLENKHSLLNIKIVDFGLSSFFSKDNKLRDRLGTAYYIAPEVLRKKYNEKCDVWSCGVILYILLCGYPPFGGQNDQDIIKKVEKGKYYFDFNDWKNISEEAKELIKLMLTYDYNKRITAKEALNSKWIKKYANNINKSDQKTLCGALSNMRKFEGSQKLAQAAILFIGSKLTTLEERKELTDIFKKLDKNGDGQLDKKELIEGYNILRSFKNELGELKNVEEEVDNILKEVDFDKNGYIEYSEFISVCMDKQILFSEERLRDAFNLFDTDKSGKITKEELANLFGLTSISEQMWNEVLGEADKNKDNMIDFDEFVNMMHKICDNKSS
Chain of Plasmodium falciparum protein kinase 6 (PK6, PF3D7_1337100) (Q8IDW1 1-305): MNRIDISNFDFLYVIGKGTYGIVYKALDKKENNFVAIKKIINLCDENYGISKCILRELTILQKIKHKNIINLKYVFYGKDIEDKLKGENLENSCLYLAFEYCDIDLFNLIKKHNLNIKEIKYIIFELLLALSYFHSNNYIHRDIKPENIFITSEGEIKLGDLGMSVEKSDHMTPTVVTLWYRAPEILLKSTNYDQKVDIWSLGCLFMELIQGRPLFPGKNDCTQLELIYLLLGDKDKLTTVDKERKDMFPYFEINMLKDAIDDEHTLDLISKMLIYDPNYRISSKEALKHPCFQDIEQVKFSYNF
Chain of L-lactate dehydrogenase (Plasmodium falciparum (isolate CDC / Honduras)) (Q27743 whole entry, looked up): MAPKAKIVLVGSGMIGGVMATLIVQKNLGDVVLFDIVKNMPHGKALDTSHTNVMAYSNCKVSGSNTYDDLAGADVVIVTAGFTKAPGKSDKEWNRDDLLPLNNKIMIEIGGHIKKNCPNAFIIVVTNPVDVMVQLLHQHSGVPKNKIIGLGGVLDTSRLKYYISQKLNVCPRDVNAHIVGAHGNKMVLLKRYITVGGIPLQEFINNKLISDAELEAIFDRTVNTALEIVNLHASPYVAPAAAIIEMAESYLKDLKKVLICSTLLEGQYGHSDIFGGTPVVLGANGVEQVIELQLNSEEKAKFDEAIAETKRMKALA
Chain of Protein kinase 7 (PK7), Plasmodium falciparum 3D7 (PF3D7_0213400) (Q7YTF7 1-343): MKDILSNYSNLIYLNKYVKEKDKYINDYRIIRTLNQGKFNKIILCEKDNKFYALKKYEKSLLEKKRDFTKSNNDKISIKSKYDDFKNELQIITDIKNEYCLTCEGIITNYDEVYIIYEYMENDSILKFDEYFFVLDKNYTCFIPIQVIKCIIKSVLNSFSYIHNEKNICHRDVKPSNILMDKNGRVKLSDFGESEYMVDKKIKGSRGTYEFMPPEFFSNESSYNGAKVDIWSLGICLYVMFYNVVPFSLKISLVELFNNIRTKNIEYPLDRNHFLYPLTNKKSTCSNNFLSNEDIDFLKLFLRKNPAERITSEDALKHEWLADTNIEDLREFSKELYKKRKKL

Row | Structure (SMILES) | growth inhibition [1] | inhibition [2] | inhibition [3] | growth inhibition [4] | outcome [5] | outcome [6] | outcome [7] | outcome [8]
1 | O=C(Cc1cc(=O)oc2cc(O)ccc12)N1CCC(CN2CCC(c3c[nH]c4ccccc34)CC2)CC1 | -11% (inactive) | 1% (inactive) | 3% (inactive) | 94% (active) | inactive | inactive | inactive | inactive
2 | Cc1[nH]c2cc(F)ccc2c1C1=CCN(CCCCC2(C)C(=O)Nc3c(F)cccc32)CC1 (stereo unspecified) | 89% (active) | 15% (inactive) | -7% (inactive) | 96% (active) | inactive | inactive | inactive | inactive
3 | Oc1ccc(CN2CCN(CCOC(c3ccc(F)cc3)c3ccc(F)cc3)CC2)cc1Cl | 87% (active) | 19% (inactive) | -4% (inactive) | 96% (active) | inactive | inactive | inactive | inactive
4 | CN(C)CCCOc1ccc(CN2CCC(c3c[nH]c4ccc(NCC5CCCCC5)cc34)CC2)cc1 | 99% (active) | 58% (active) | 3% (inactive) | 99% (active) | inactive | inactive | inactive | inactive
5 | Cc1[nH]c2ccc(NS(C)(=O)=O)cc2c1C1CCN(CC2CCN(C(=O)/C=C/c3ccc(Cl)c(Cl)c3)CC2)CC1 | 83% (active) | 15% (inactive) | -4% (inactive) | 99% (active) | inactive | inactive | inactive | inactive
6 | c1ccc(C(OCCC2CCN(Cc3cccc4cccnc34)CC2)c2ccccc2)cc1 | 99% (active) | 9% (inactive) | 0% (inactive) | 99% (active) | inactive | inactive | inactive | inactive
7 | COc1ccc(C[C@H](C)NC[C@H](O)c2cccc(Cl)c2)cc1F | 75% (active) | 6% (inactive) | -2% (inactive) | 89% (active) | inactive | inactive | inactive | inactive
8 | CCN(CC)CCOC(=O)C(OC)(c1ccccc1)c1ccccc1 | 6% (inactive) | -4% (inactive) | 2% (inactive) | 97% (active) | inactive | inactive | inactive | inactive
9 | CCCc1cc(O)c2c3c(c(=O)oc2c1)CN(C)CC3 | 50% (active) | 12% (inactive) | 0% (inactive) | 98% (active) | inactive | inactive | inactive | inactive
10 | CCOC(C(=O)OCC1CCCN1C(C)C)(c1ccccc1)c1ccccc1 (stereo unspecified) | 2% (inactive) | -1% (inactive) | -3% (inactive) | 98% (active) | inactive | inactive | inactive | inactive
11 | COc1cc2nc(N(C)C3CCN(Cc4ccccc4)CC3)nc(N)c2cc1OC | 93% (active) | 19% (inactive) | 1% (inactive) | 99% (active) | inactive | inactive | inactive | inactive
12 | O=C(/C=C/c1ccccc1Cl)NC1CCC(CN2CCC(c3c[nH]c4ccccc34)CC2)CC1 (stereo unspecified) | 35% (inactive) and 51% (active) | 33% (inactive) and 41% (inactive) | -2% (inactive) and 3% (inactive) | 99% (active) and 100% (active) | inactive | inactive | inactive | inactive
13 | Cc1c(C(=O)NC2CCC(CN3CCC(c4c[nH]c5ccccc45)CC3)CC2)cnn1-c1c(Cl)cc(Cl)cc1Cl (stereo unspecified) | 97% (active) | 53% (active) | 4% (inactive) | 100% (active) | inactive | inactive | inactive | inactive
14 | Fc1ccc2[nH]cc(CCN3CCC(CNCc4ccccc4)CC3)c2c1 | 94% (active) | 67% (active) | 4% (inactive) | 100% (active) | inactive | inactive | inactive | inactive
15 | O=C(C=Cc1ccc(F)c(Br)c1)N1CCC(CN2CCC(c3c[nH]c4ccccc34)CC2)CC1 | 9% (inactive) | 39% (inactive) | -3% (inactive) | 100% (active) | inactive | inactive | inactive | inactive
16 | CCN1CC=C(c2c[nH]c3ccccc23)CC1 | 58% (active) | 27% (inactive) | -1% (inactive) | 84% (active) | inactive | inactive | inactive | inactive
17 | O=C(NC1CCC(CN2CCC(c3c[nH]c4ccccc34)CC2)CC1)NC12CC3CC(CC(C3)C1)C2 (stereo unspecified) | 46% (inactive) | 37% (inactive) | 7% (inactive) | 96% (active) | inactive | inactive | inactive | inactive
18 | COc1cc(C=CC(=O)N2CCC(CN3CCC(c4c[nH]c5ccccc45)CC3)CC2)cc(OC)c1 | 8% (inactive) | 19% (inactive) | 4% (inactive) | 95% (active) | inactive | inactive | inactive | inactive
19 | COC(=O)c1ccc(CC(C)NCC(O)c2cccc(SC(F)(F)F)c2)cc1 (stereo unspecified) | 72% (active) | 7% (inactive) | -2% (inactive) | 96% (active) | inactive | inactive | inactive | inactive

Row | Structure (SMILES) | growth inhibition [1] | inhibition [2] | inhibition [3] | growth inhibition [4] | outcome [5] | outcome [6] | outcome [7] | outcome [8]
20 | Oc1ccc(Cl)cc1CN1CCC(CCOC(c2ccccc2)c2ccccc2)CC1 | 99% (active) | 14% (inactive) | 4% (inactive) | 98% (active) | inactive | inactive | inactive | inactive
21 | O=C(/C=C/c1ccc(Cl)c(Cl)c1)N(Cc1ccccc1)C1CCC(CN2CCC(c3c[nH]c4ccccc34)CC2)CC1 (stereo unspecified) | 59% (active) | 37% (inactive) | -6% (inactive) | 101% (active) | inactive | inactive | inactive | inactive
22 | Cc1cc(N(C)C2CCN(C)CC2)nc(Nc2ccc(Br)cc2)n1 | 92% (active) | -5% (inactive) | 2% (inactive) | 100% (active) | inactive | inactive | inactive | inactive
23 | CN(c1cc(NC(=O)c2ccc(F)cc2)ccn1)C1CCN(Cc2cccc(O)c2)CC1 | 82% (active) | 3% (inactive) | 2% (inactive) | 100% (active) | inactive | inactive | inactive | inactive
24 | O=C(/C=C/c1ccc(Cl)c(Cl)c1)N1CCC(CN2CCC(c3c(Br)[nH]c4ccccc34)CC2)CC1 | 99% (active) | 41% (inactive) | -4% (inactive) | 100% (active) | inactive | inactive | inactive | inactive
25 | O=c1c2ccccc2nc(C=Cc2ccc([N+](=O)[O-])cc2)n1-c1ccccn1 | 96% (active) | 5% (inactive) | -1% (inactive) | 98% (active) | inactive | inactive | inactive | inactive
26 | CC[C@H]1CN2CC[C@H]1C[C@H]2[C@H](O)c1ccnc2ccc(C#N)cc12 | 55% (active) | 0% (inactive) | 5% (inactive) | 100% (active) | inactive | inactive | inactive | inactive
27 | CC(Cc1ccc(-c2nc3ccccc3[nH]2)cc1)NCC(O)c1cccc(C(F)(F)F)c1 (stereo unspecified) | 90% (active) | 33% (inactive) | 4% (inactive) | 97% (active) | inactive | inactive | inactive | inactive
28 | CCCCCc1cc(O)c2c(c1)OC(C)(C)CC2C1=CCN(Cc2cnc3ccccc3c2)CC1 (stereo unspecified) | 98% (active) | 27% (inactive) | 0% (inactive) | 98% (active) | inactive | inactive | inactive | inactive
29 | CC(=O)C1(c2ccccc2)CCN(CCC2(c3ccc(Cl)c(Cl)c3)CN(C(=O)Nc3cc(F)cc(F)c3)CCO2)CC1 (stereo unspecified) | 20% (inactive) | 2% (inactive) | -1% (inactive) | 86% (active) | inactive | inactive | inactive | inactive
30 | COc1ccc(C(=O)[C@H]2C[C@@H]2CN2CC=C(c3c(C)[nH]c4ccccc34)CC2)cc1 | 94% (active) | 16% (inactive) | -6% (inactive) | 96% (active) | inactive | inactive | inactive | inactive
31 | Clc1ccc2nccc(N3CCC(CN4CCC(c5c[nH]c6ccccc56)CC4)CC3)c2c1 | 81% (active) | 46% (inactive) | 4% (inactive) | 101% (active) | inactive | inactive | inactive | inactive
32 | CC1CN=C(Nc2ncc(Cl)cc2Cl)N1 (stereo unspecified) | 3% (inactive) | 2% (inactive) | 7% (inactive) | 99% (active) | inactive | inactive | inactive | inactive
33 | O=C(C=C1c2ccccc2-c2ccccc21)NC1CCC(CN2CCC(c3c[nH]c4ccccc34)CC2)CC1 (stereo unspecified) | 64% (active) and 67% (active) | 21% (inactive) and 54% (active) | 4% (inactive) and 1% (inactive) | 102% (active) and 99% (active) | inactive | inactive | inactive | inactive
34 | CC(=O)N(Cc1cccc(-c2cccc(CNCc3ccc4c(c3)OCO4)c2)c1)C1CCN(Cc2ccccc2)CC1 | 21% (inactive) | 16% (inactive) | -5% (inactive) | 95% (active) | inactive | inactive | inactive | inactive
35 | C=C[C@H]1CN2CC[C@@H]1C[C@H]2[C@H](O)c1cc(-c2ccc(F)cc2)nc2ccc(OC)cc12 | 98% (active) | 5% (inactive) | -1% (inactive) | 99% (active) | inactive | inactive | inactive | inactive
36 | O=C(/C=C/c1ccc2ccccc2c1)NC1CCC(CN2CCC(c3c[nH]c4ccccc34)CC2)CC1 (stereo unspecified) | 88% (active) | 28% (inactive) | 4% (inactive) | 100% (active) | inactive | inactive | inactive | inactive
37 | COCC(=O)N(Cc1ccccc1-c1ccc(CNCCc2ccccc2)cc1)C1CCN(Cc2ccccc2)CC1 | 86% (active) | 39% (inactive) | 1% (inactive) | 94% (active) | inactive | inactive | inactive | inactive
